Assay results as given in publication PMC4336329 (PLoS ONE, 2015).
Screen size: about 310,000 compounds; about 2,200 (0.71%) showed an effect of 50% or more. The effect is printed as a negative number. The sample as a whole holds a higher share of strong results than the screen did.

Each compound was assayed against human ether-à-go-go-related gene (hERG) potassium channel (human, UniProt Q12809) (assay: primary screen, population patch clamp on CHO cells stably expressing hERG; higher = less effect of the substance).
Chain of human ether-à-go-go-related gene (hERG) potassium channel (Q12809 whole entry, looked up): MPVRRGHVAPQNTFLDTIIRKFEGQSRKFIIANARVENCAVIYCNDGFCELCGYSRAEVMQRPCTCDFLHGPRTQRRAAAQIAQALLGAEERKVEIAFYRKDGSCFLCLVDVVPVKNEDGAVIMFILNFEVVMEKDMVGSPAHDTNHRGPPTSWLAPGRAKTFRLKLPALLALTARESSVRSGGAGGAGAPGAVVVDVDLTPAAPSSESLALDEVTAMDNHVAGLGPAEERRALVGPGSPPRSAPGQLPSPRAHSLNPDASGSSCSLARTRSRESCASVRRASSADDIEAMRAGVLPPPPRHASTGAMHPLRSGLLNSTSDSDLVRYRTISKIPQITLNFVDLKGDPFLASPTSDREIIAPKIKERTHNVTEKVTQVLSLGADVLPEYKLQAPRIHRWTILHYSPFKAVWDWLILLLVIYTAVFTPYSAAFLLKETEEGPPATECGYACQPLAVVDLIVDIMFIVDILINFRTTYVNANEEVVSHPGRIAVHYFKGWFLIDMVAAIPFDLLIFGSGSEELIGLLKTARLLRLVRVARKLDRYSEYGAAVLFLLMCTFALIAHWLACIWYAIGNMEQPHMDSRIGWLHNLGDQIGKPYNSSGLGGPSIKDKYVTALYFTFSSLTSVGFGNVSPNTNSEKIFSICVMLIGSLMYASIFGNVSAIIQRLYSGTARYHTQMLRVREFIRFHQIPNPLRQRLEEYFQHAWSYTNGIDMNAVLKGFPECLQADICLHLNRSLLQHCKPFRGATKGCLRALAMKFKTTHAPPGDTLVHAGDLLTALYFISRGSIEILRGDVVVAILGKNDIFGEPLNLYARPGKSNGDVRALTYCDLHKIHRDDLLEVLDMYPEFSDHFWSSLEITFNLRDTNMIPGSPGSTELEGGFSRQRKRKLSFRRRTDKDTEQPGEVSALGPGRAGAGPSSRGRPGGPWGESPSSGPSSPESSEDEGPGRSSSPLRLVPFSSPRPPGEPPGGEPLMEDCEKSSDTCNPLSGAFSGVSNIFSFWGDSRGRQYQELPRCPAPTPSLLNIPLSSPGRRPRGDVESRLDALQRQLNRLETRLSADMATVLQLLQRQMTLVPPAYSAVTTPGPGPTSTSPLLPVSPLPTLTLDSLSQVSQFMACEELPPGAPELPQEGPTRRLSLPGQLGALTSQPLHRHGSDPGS

Going from `CCCN1Cc2cccc(C(N)=O)c2C1=O` to `CN(C)S(=O)(=O)c1cccc(C(=O)OCC(=O)N2CCCC2=O)c1`, the “hERG current change (%, negative = inhibition) at 1uM” value rises from 3.15% to 12.1%.

First: O=C(c1ccc(C(F)(F)F)cc1)C1CCCN(Cc2cccn2-c2ncccn2)C1 (stereo not drawn)
Second: O=C(c1cccc(C(F)(F)F)c1)C1CCCN(Cc2cccn2-c2ncccn2)C1 (stereo not drawn)
The “hERG current change (%, negative = inhibition) at 1uM” value of the first is higher: -88% for the first, -105% for the second.

Compared with `CCn1ccnc1CN1CCCC(C(=O)c2cccc(C(F)(F)F)c2)C1` (stereo not drawn), `O=C(c1cccc(C(F)(F)F)c1)C1CCCN(Cc2ncc[nH]2)C1` (stereo not drawn) is higher in “hERG current change (%, negative = inhibition) at 1uM” value: 1.55% for the first, 11.1% for the second.

Compared with `O=C(c1cccc(C(F)(F)F)c1)C1CCCN(Cc2cccn2-c2ccccn2)C1` (stereo not drawn), `O=C(c1cccc(C(F)(F)F)c1)C1CCCN(Cc2ccccc2O)C1` (stereo not drawn) is higher in “hERG current change (%, negative = inhibition) at 1uM” value: -90.4% for the first, 13.2% for the second.

First: Cc1cccc(CN2CCCC(C(=O)c3ccc(C(F)(F)F)cc3)C2)n1 (stereo not drawn)
Second: O=C(c1ccc(C(F)(F)F)cc1)C1CCCN(Cc2ccncc2)C1 (stereo not drawn)
The “hERG current change (%, negative = inhibition) at 1uM” value of the first is lower: -40% for the first, -7.99% for the second.

First: CC(=O)Nc1ccc(CN2CCCC(C(=O)c3cccc(C(F)(F)F)c3)C2)cc1 (stereo not drawn)
Second: O=C(NCC1CCCN(Cc2cccc(C(F)(F)F)c2)C1)c1ccc(F)cc1 (stereo not drawn)
The “hERG current change (%, negative = inhibition) at 1uM” value of the first is higher: 7.86% for the first, -5.71% for the second.

Going from `CC(=O)c1ccc(S(=O)(=O)Nc2ccccc2C(=O)NC2CC2)cc1` to `O=C(NC1CCCCC1)c1ccc(NS(=O)(=O)c2cccc3cccnc23)cc1`, the “hERG current change (%, negative = inhibition) at 1uM” value rises from 9.72% to 12.5%.

Going from `O=C1CN(S(=O)(=O)c2cccc(C(=O)O)c2)c2ccccc2N1` to `O=C(CNC(=O)c1ccc(Cl)cc1)OCC(=O)c1ccccc1`, the “hERG current change (%, negative = inhibition) at 1uM” value falls from 11.3% to -0.984%.

First: CCC(CC)c1nnc(NC(=O)c2ccc(N3CCCCC3)c([N+](=O)[O-])c2)s1
Second: CCn1ncc(CN2CCCC(CNC(=O)c3ccc(F)cc3)C2)c1C (stereo not drawn)
The “hERG current change (%, negative = inhibition) at 1uM” value of the first is lower: -9.23% for the first, 1.73% for the second.

Going from `C=CCN(CC(O)c1cccc([N+](=O)[O-])c1)C(C)CCc1ccccc1.Cl` (stereo not drawn) to `CC(CCc1ccccc1)N(C)CC(O)c1cccc([N+](=O)[O-])c1.Cl` (stereo not drawn), the “hERG current change (%, negative = inhibition) at 1uM” value falls from -9.83% to -56.8%.

Going from `CC(CCc1ccccc1)NCC(O)c1cccc([N+](=O)[O-])c1.Cl` (stereo not drawn) to `COc1cccc(NC(=O)NCCCCc2ccccc2)c1`, the “hERG current change (%, negative = inhibition) at 1uM” value rises from -8.42% to -0.169%.

First: Cc1cc(C)c(CN2CCCC(CNC(=O)c3ccc(F)cc3)C2)c(-n2cccn2)c1 (stereo not drawn)
Second: Cc1ccc(-n2cccn2)c(CN2CCCC(CNC(=O)c3ccc(F)cc3)C2)c1 (stereo not drawn)
The “hERG current change (%, negative = inhibition) at 1uM” value of the first is lower: -85.4% for the first, -78.9% for the second.

Going from `COc1cccc(CN2CCCC(CNC(=O)c3ccc(F)cc3)C2)c1OC` (stereo not drawn) to `Cc1cc(CN2CCCC(CNC(=O)c3ccc(F)cc3)C2)cc(C)c1O` (stereo not drawn), the “hERG current change (%, negative = inhibition) at 1uM” value falls from -12.6% to -14.5%.

Compared with `CCOC(=O)C1(CC2CCCCO2)CCN(Cc2cc(F)ccc2-n2cccn2)CC1` (stereo not drawn), `CCOC(=O)C1(CC2CCCCO2)CCN(Cc2c(C)cc(C)cc2-n2cccn2)CC1` (stereo not drawn) is lower in “hERG current change (%, negative = inhibition) at 1uM” value: -14.9% for the first, -84.1% for the second.

First: CCOC(=O)C1(CC2CCCCO2)CCN(Cc2nccn2-c2cccc(C)c2)CC1 (stereo not drawn)
Second: COC(=O)C1=C(CSCc2ccco2)NC(=O)NC1c1cc(C)ccc1C (stereo not drawn)
The “hERG current change (%, negative = inhibition) at 1uM” value of the first is higher: -1.48% for the first, -8.26% for the second.

Going from `CCOC(=O)CN(C(=O)c1snc(C(N)=O)c1N)C(C(=O)NCCC(C)C)c1ccc(F)cc1` (stereo not drawn) to `Cn1c(SCC(=O)NCCc2ccccc2)ncc(C(=O)Nc2ccc(F)cc2)c1=O`, the “hERG current change (%, negative = inhibition) at 1uM” value rises from 7.34% to 12.5%.

First: COc1ccccc1CNC(=O)C(CCSC)NS(=O)(=O)c1ccc2c(c1)oc(=O)n2C (stereo not drawn)
Second: COc1ccccc1CN1[C@@H](CC(=O)O)c2cc(F)ccc2S1(=O)=O
The “hERG current change (%, negative = inhibition) at 1uM” value of the first is higher: 15.7% for the first, 13.9% for the second.

Compared with `CC(C(=O)Oc1ccc2c(c1)OCO2)N1C(=O)c2ccccc2C1=O` (stereo not drawn), `Cc1ccccc1-c1ccc(/C=C2/SC(N3CCOCC3)=NC2=O)o1` is lower in “hERG current change (%, negative = inhibition) at 1uM” value: -1.93% for the first, -3.7% for the second.

First: C/C(=N\N1CCN(c2ccc(Cl)cc2)CC1)c1cccs1
Second: C#Cc1ccc(CN2CCN(CCCc3ccccc3)C(CCO)C2)cc1 (stereo not drawn)
The “hERG current change (%, negative = inhibition) at 1uM” value of the first is higher: 4.52% for the first, -14.1% for the second.

Compared with `CCCCC(c1nnnn1C1CCCC1)N1CCN(C2CCCC2)CC1.Cl` (stereo not drawn), `CCCCC(c1nnnn1C1CCCC1)N1CCN(C2CCCCC2)CC1` (stereo not drawn) is higher in “hERG current change (%, negative = inhibition) at 1uM” value: -82% for the first, -63.1% for the second.

First: CCCC(c1nnnn1C1CCCCC1)N1CCN(C2CCCC2)CC1.Cl (stereo not drawn)
Second: CCC(c1nnnn1C1CCCCC1)N1CCN(C2CCCC2)CC1.Cl (stereo not drawn)
The “hERG current change (%, negative = inhibition) at 1uM” value of the first is lower: -16.6% for the first, 11.6% for the second.

Going from `CCCCC(c1nnnn1C1CCCC1)N1CCN(C(=O)c2ccco2)CC1.Cl` (stereo not drawn) to `CCCC(c1nnnn1C(C)(C)CC)N1CCN(C2CCCC2)CC1.Cl` (stereo not drawn), the “hERG current change (%, negative = inhibition) at 1uM” value falls from -13.5% to -17.8%.

Compared with `C=CCNC(=O)c1c(Cl)cccc1Cl`, `Cc1c(Cl)cccc1Nc1nc(N)nc(CSC(=S)N2CCOCC2)n1` is higher in “hERG current change (%, negative = inhibition) at 1uM” value: 6.34% for the first, 8.31% for the second.

Compared with `COc1cccc(CN2CCN(CCCc3ccccc3)C(CCO)C2)c1O` (stereo not drawn), `CCOc1cccc(CN2CCN(CCCc3ccccc3)C(CCO)C2)c1O` (stereo not drawn) is lower in “hERG current change (%, negative = inhibition) at 1uM” value: -41.8% for the first, -54.7% for the second.

First: CCOc1ccc(CN2CCN(CCCn3cccn3)CC2CCO)cc1 (stereo not drawn)
Second: Cc1ccc(CN2CCN(CCCn3cccn3)CC2CCO)cc1 (stereo not drawn)
The “hERG current change (%, negative = inhibition) at 1uM” value of the first is lower: -83% for the first, -23.7% for the second.

Compared with `CCOc1cccc(CN2CCN(CCc3ccccc3)C(CCO)C2)c1O` (stereo not drawn), `CCOc1ccccc1CN1CCN(CCCc2ccccc2)CC1CCO` (stereo not drawn) is lower in “hERG current change (%, negative = inhibition) at 1uM” value: -20.1% for the first, -30% for the second.

Compared with `OCCC1CN(Cc2ccc(F)cc2)CCN1CCCc1ccccc1` (stereo not drawn), `OCCC1CN(Cc2ccc(F)cc2)CCN1CCc1ccccc1` (stereo not drawn) is higher in “hERG current change (%, negative = inhibition) at 1uM” value: -55% for the first, -48% for the second.

First: OCCC1CN(CCCn2cccn2)CCN1Cc1ccccc1 (stereo not drawn)
Second: OCCC1CN(CCCc2ccccc2)CCN1Cc1ccccc1 (stereo not drawn)
The “hERG current change (%, negative = inhibition) at 1uM” value of the first is higher: 8.59% for the first, -35.6% for the second.

Compared with `CCOc1ccc(CN2CCN(CCCc3ccccc3)CC2CCO)cc1` (stereo not drawn), `CCOc1ccc(CN2CCN(CCCc3ccccc3)C(CCO)C2)cc1` (stereo not drawn) is higher in “hERG current change (%, negative = inhibition) at 1uM” value: -80.9% for the first, -75.8% for the second.

Going from `OCCC1CN(CCCc2ccccc2)CCN1Cc1ccc(F)cc1` (stereo not drawn) to `Cc1ccc(CN2CCN(CCCc3ccccc3)CC2CCO)cc1` (stereo not drawn), the “hERG current change (%, negative = inhibition) at 1uM” value falls from -12.1% to -68.7%.

Going from `COc1cc(CN2CCN(CCCc3ccccc3)CC2CCO)cc(OC)c1` (stereo not drawn) to `COc1ccc(CN2CCN(CCCc3ccccc3)C(CCO)C2)c(O)c1` (stereo not drawn), the “hERG current change (%, negative = inhibition) at 1uM” value falls from -46.8% to -71.2%.

Compared with `CC(C)Oc1ccc(Cc2n[nH]c(=S)n2Cc2ccccc2)cc1Cl`, `N#Cc1ccc(CSc2nnc(-c3ccncc3)n2CCc2ccccc2)cc1` is lower in “hERG current change (%, negative = inhibition) at 1uM” value: 5.04% for the first, -78.2% for the second.

First: CC(=O)c1c(C)[nH]c(C(=O)OCC(=O)Nc2ccc(Cl)c(S(=O)(=O)N(C)C)c2)c1C
Second: Cc1ccc(S(=O)(=O)N2CCOCC2)cc1NC(=O)COC(=O)CNC(=O)c1ccc(C(C)(C)C)cc1
The “hERG current change (%, negative = inhibition) at 1uM” value of the first is lower: -2.69% for the first, 20.2% for the second.

Compared with `CCCNc1nc(C)cc(-c2cc(C(=O)NCc3ccccc3)on2)n1`, `CCOc1ccccc1NC(=O)CSc1nc2cccnc2n1C` is lower in “hERG current change (%, negative = inhibition) at 1uM” value: 12% for the first, 5.84% for the second.

Compared with `CCOC(=O)/C(C#N)=C\c1c(C)cc(C)c(COC(C)=O)c1C`, `N#C/C(=C/c1ccc(-c2ccc(C(=O)O)c(Cl)c2)o1)C(=O)NCC1CCCO1` (stereo not drawn) is lower in “hERG current change (%, negative = inhibition) at 1uM” value: 15.6% for the first, 10.3% for the second.

First: COc1ccc(CN2CCN(CCc3ccccc3)C(CCO)C2)c(O)c1 (stereo not drawn)
Second: COc1ccc(O)c(CN2CCN(CCCc3ccccc3)C(CCO)C2)c1 (stereo not drawn)
The “hERG current change (%, negative = inhibition) at 1uM” value of the first is lower: -26.9% for the first, -21.7% for the second.

Going from `OCCOc1ccc(CN2CCN(CCCc3ccccc3)C(CCO)C2)cc1` (stereo not drawn) to `OCCC1CN(CCCc2ccccc2)CCN1CCc1ccccc1` (stereo not drawn), the “hERG current change (%, negative = inhibition) at 1uM” value falls from -19.8% to -32.3%.

First: COC(=O)C1=C(c2cc3ccccc3s2)C[C@@H]2CC[C@H]1N2C(=O)NCCCOC(C)C
Second: COc1ccc(C2CCCN2C(=S)Nc2cccc(Cl)c2C)cc1OC (stereo not drawn)
The “hERG current change (%, negative = inhibition) at 1uM” value of the first is higher: 2.84% for the first, 2.08% for the second.

First: Cc1ccc(S(=O)(=O)N(C)N=O)cc1
Second: Cc1ccc(NC(=O)c2ccc(CSc3nnc(C)s3)cc2)c(C)c1
The “hERG current change (%, negative = inhibition) at 1uM” value of the first is higher: 19.1% for the first, 9.08% for the second.

Going from `CCn1ccnc1CN1CCN(CC=C(C)C)C(CCO)C1` (stereo not drawn) to `CCn1c(CNC(=O)c2ccc(OC)c(OC)c2)nnc1SCC(=O)Nc1ccc(OC)cc1`, the “hERG current change (%, negative = inhibition) at 1uM” value falls from 9.77% to 6.99%.

Going from `Cc1ccc(-c2ccc(/C=C3\SC(N4CCOCC4)=NC3=O)o2)cc1` to `O=C1N=C(N2CCOCC2)S/C1=C/c1ccc(-c2ccc(F)cc2)o1`, the “hERG current change (%, negative = inhibition) at 1uM” value rises from -54.6% to 9.65%.

Going from `CCc1nc2c(nnn2Cc2ccc(F)cc2)c(=O)[nH]1` to `Cn1c(SCCCC(=O)c2ccc(F)cc2)nnc1-c1ccncc1`, the “hERG current change (%, negative = inhibition) at 1uM” value falls from 1.79% to -38.5%.

Going from `N#C/C(=C\c1ccc(OCCN2CCOCC2)cc1)C(=O)Nc1ccccc1F` to `Cn1c(SCCCC(=O)c2ccccc2)nnc1-c1ccncc1`, the “hERG current change (%, negative = inhibition) at 1uM” value falls from 12.6% to -24.9%.

First: CCCC(C(=O)OCC)P(=O)(c1ccccc1)c1ccccc1 (stereo not drawn)
Second: c1ccc(CCn2c(SCc3ccccc3)nnc2-c2ccncc2)cc1
The “hERG current change (%, negative = inhibition) at 1uM” value of the first is higher: -0.896% for the first, -12.4% for the second.

Going from `Cn1c(SCCCC(=O)c2ccc(Br)cc2)nnc1-c1ccncc1` to `Cn1c(SCc2ccc(C#N)cc2)nnc1-c1ccncc1`, the “hERG current change (%, negative = inhibition) at 1uM” value rises from -51.1% to 6.61%.
